Where “and” joins values, the source holds several entries; their conditions need not be identical. Identical values can stand only once. Records with an inconclusive call do not appear. More than one record can exist for a structure, and the calls need not agree. Calls of active or inactive are those of the source. How the source made its calls, unless noted: active means hit-call score of the fitted dose curve at least 0.9, where 1 is the maximum; inactive means score below 0.9.
Legend:
[1] = CCTE_Shafer_MEA_dev_inter_network_spike_interval_mean: CCTE's Neural Network Formation Assay for Mean Inter-network Spike Interval, Shafer Lab (AID 2284047);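 further: potency for a decrease in mean inter-network spike interval below DMSO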
Outline: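 Primary rat cortical neurons on PEI-coated 48-well MEAs (16 electrodes/well) were exposed from plating day 0 to DIV 12, with dosing renewed at DIV 5 and 9. Recordings at DIV 5, 7, 9, 12 were collapsed by trapezoidal AUC, loss-of-signal fit vs DMSO.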

[2] = CCTE_Shafer_MEA_dev_network_spike_number: CCTE's Neural Network Formation Assay for Number of Network Spikes, Shafer Lab (AID 2284048);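 further: synchronized bursts across electrodes counted on days 5 7 9 12 and integrated as AUC; fit as a loss of signal meaning fewer network spikes than DMSO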
Outline: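 Primary rat cortical neurons on PEI/laminin 48-well MEA plates, dosed from plating day 0 for 12 days, renewed at DIV 5 and 9. Network spike counts recorded DIV 5, 7, 9, 12, collapsed as trapezoidal AUC; DMSO baseline.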

[3] = CCTE_Shafer_MEA_dev_spike_duration_mean: CCTE's Neural Network Formation Assay for Mean Spike Duration, Shafer Lab (AID 2284051);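 further: mean network spike duration pooled as area under curve over DIV 5 to 12 recordings; potency for a decrease in mean network spike duration versus DMSO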
Outline: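 Rat cortical primary cultures, 48-well MEA (16 electrodes/well); compound from plating, renewed DIV 5, 9. Network spike duration (AxIS adaptive detector) recorded DIV 5/7/9/12, combined as trapezoidal AUC; loss direction vs DMSO.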

[4] = CCTE_Shafer_MEA_dev_network_spike_duration_std: CCTE's Neural Network Formation Assay for Standard Deviation of Network Spike Duration, Shafer Lab (AID 2284052);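 further: area under curve of spike duration SD across recording days 5 to 12; hits are decreases in network spike duration SD versus DMSO vehicle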
Outline: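 Rat cortical cultures, 1.5 x 10^5 cells/well, exposed continuously from plating to DIV 12 with media/compound renewal at DIV 5, 9. Spontaneous activity recorded DIV 5/7/9/12, AxIS adaptive spike detector; AUC across days; negative direction vs DMSO.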

[5] = CCTE_Shafer_MEA_dev_per_network_spike_spike_number_mean: CCTE's Neural Network Formation Assay for Mean Number of Spikes in a Network Spike, Shafer Lab (AID 2284053);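 further: fitted as decrease in spikes per network spike relative to DMSO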
Outline: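 Rat cortical primary cultures on 48-well MEA; compound from day 0, re-dosed with full media change DIV 5, 9. Recorded DIV 5, 7, 9, 12; spikes in 0.05 s window at network-spike peak ÷ total network spikes; AUC; loss vs DMSO.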

[6] = CCTE_Shafer_MEA_dev_per_network_spike_spike_percent: CCTE's Neural Network Formation Assay for Percent of Spikes in a Network Spike, Shafer Lab (AID 2284054)
Outline: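 Rat primary cortical neurons were grown on 48-well MEA plates (16 electrodes/well), exposed from plating day 0 through day 12, with treatment renewed on DIV 5 and 9. Percent of spikes within 0.05 s network-spike peaks was measured, summarised as AUC across days 5, 7, 9, 12.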

[7] = UKN5_HCS_SBAD2_cell_viability: Viability Assessment in the University of Konstanz (UKN) Leist Lab Neurite Outgrowth Assay in human iPSC-derived immature Dorsal Root Ganglia Neurons (UKN5) (AID 2284056)
Outline: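 iPSC-derived immature peripheral neurons (SBAD2) seeded on Matrigel with CHIR99021, SU5402 and DAPT, dosed 1 h later for 24 h. Viability from Hoechst H-33342 and calcein-AM live staining, high-content imaging; bidirectional fit versus DMSO.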

[8] = CCTE_Shafer_MEA_dev_LDH: CCTE's Lactate Dehydrogenase Assay for Cytotoxicity in the Neural Network Formation Assay, Shafer Lab (AID 2284068; active means hit-call score of the fitted dose curve at least 0.9, where 1 is the maximum;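 further: exposure for twelve days from plating with re-dosing on DIV 5 and 9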)
Outline: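 Rat cortical primary neurons, MEA culture; dosing day 0–12, full medium plus compound exchange DIV 5, 9. Read-out: LDH enzyme activity, spectrophotometric. DMSO = negative control/baseline; signal loss → cytotoxicity.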

[9] = UKN5_HCS_SBAD2_neurite_outgrowth: University of Konstanz (UKN) Leist Lab Neurite Outgrowth Assay in human iPSC-derived immature Dorsal Root Ganglia Neurons (UKN5) (AID 2284070); conditions: actives raise or lower the signal
Outline: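 Human iPSC-derived immature DRG neurons (SBAD2) on Matrigel with CHIR99021 (1.5 uM), SU5402 (5 uM), DAPT (5 uM); compounds added 1 h post-seeding for 24 h. Calcein-AM neurite area imaged; bidirectional fit vs DMSO.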

[10] = CCTE_Shafer_MEA_dev_mutual_information_norm: CCTE's Neural Network Formation Assay for Mutual Information Normalization, Shafer Lab (AID 2284091);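 further: mutual information between electrodes summarised as area under curve across four recording days; potency is for a decrease in mutual information relative to DMSO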
Outline: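 Primary rat cortical neurons on PEI-coated 48-well MEA plates, 1.5 x 10^5 cells/well, exposed from day 0 through day 12 with re-dosing at DIV 5 and 9. Mutual information between electrodes recorded days 5, 7, 9, 12; trapezoidal AUC, loss-of-signal fit versus DMSO.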

[11] = CCTE_Shafer_MEA_dev_correlation_coefficient_mean: CCTE's Neural Network Formation Assay for Mean Correlation Coefficient, Shafer Lab (AID 2284093);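 further: well mean pairwise spike train correlation integrated as AUC over recording days 5 to 12; potency fitted for loss of correlation relative to DMSO vehicle wells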
Outline: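 Rat cortical cultures, 1.5 x 10^5 cells/well, dosed from day 0 for 12 days. Spontaneous spikes recorded DIV 5/7/9/12; electrode-pair correlation coefficients averaged, AUC taken. Fit in loss direction vs DMSO.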

[12] = UKN2_HCS_IMR90_neural_migration: University of Konstanz (UKN) Leist Lab Neural Crest Cell Migration Assay in human induced IMR90 Pluripotent Stem Cells (UKN2) (AID 2284204); conditions: actives raise or lower the signal
Outline: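 iPSC-derived IMR90 neural crest cells seeded around stoppers on PLO/laminin/fibronectin; migration started in N2-S medium with EGF/FGF, compounds added after 24 h for 24 h. Migration into cell-free area imaged after calcein-AM/Hoechst staining; bidirectional fit versus DMSO.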

[13] = UKN4_HCS_LUHMES_neurite_outgrowth: University of Konstanz (UKN) Leist Lab Neurite Outgrowth Assay in human LUHMES cells (UKN4) (AID 2284206); conditions: actives raise or lower the signal
Outline: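 LUHMES neuronal precursors differentiated 2 days, replated without cAMP/GDNF, then exposed to chemicals for 24 h. Neurite area imaged by high-content microscopy after calcein-AM staining; Hoechst H-33342 marks viability. Bidirectional fit versus DMSO.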

[14] = IUF_NPC1b_proliferation_BrdU_72hr: Leibniz Research Institute for Environmental Medicine (IUF) 72-hour Neural Progenitor Cell Bromodeoxyuridine (BrdU) Proliferation Assay (NPC1b) (AID 2284207)
Outline: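 BrdU luminescence ELISA quantified DNA synthesis over the last 16 h of a 72 h exposure, fitted against DMSO. Primary hNPC spheres from gestational week 16-19 cortex grown with EGF/FGF at 37C, pH 7.2-7.6.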

[15] = IUF_NPC1a_proliferation_area_72hr: Leibniz Research Institute for Environmental Medicine (IUF) 72-hour Neural Progenitor Cell Proliferation Area Assay (NPC1a) (AID 2284208)
Outline: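 Proliferation read as increase in sphere area by phase-contrast imaging over 72 h continuous compound exposure (no renewal) of hNPC spheres grown with EGF/FGF at 37C, 5% CO2. Growth-factor withdrawal served as positive control; DMSO as baseline.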

[16] = IUF_NPC1_viability_72hr: Viability Assessment at 72 hours in the Leibniz Research Institute for Environmental Medicine (IUF) Neural Progenitor Cell Proliferation Assay (NPC1) (AID 2284209)
Outline: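 Human fetal-cortex neural progenitor spheres (0.25–0.35 mm, one per well) grown in EGF/FGF proliferation medium at 37C, pH 7.2-7.6, exposed 72 h without renewal; viability read as alamar blue resazurin-to-resorufin fluorescence relative to DMSO.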

[17] = CCTE_Mundy_HCI_Cortical_Synap_Neur_Matur_NeuriteSpotCountPerNeuriteLength: CCTE's Synaptogenesis and Neurite Maturation Assay in rat cortical cells for Neurite Spot Count per Neurite Length, Mundy Lab (AID 2284210)
Outline: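 Rat primary cortical cultures, AraC added at DIV 5 to suppress glia; chemical exposure from DIV 7 to DIV 12. Fixed cells stained for MAP2 and synaptophysin plus Hoechst; synaptophysin puncta per neurite length quantified by high-content imaging, relative to DMSO.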

Measured: AC50

[CH3][Hg][Cl]
active: [1] 5.7 nM | [2] 86.7 nM | [3] 275 nM | [4] 164 nM | [5] 536 nM | [6] 309 nM | [7] 3.17 µM | [8] 182 nM | [9] 636 nM | [10] 134 nM | [11] 306 nM | [12] 5 µM | [13] 164 nM | [14] 906 nM and 968 nM | [15] 370 nM | [16] 820 nM | [17] 881 nM
inactive: [16]

From PubChem BioAssay (EPA / NIEHS)
